# How the values were obtained:
# Experiment in all cases: DAPPL (digital affinity profiling via proximity ligation, sequencing); 10 mM Tris-HCl pH 7.5, 50 mM NaCl, 1 mM DTT, 4% glycerol, room temperature, 30 min; GST-TFs on glutathione beads, 16-mer random dsDNA library, 0.1% formaldehyde crosslink after washing; high values mean tight binding
# [1] = biological target: T1, FLI1 (Homo sapiens, UniProt Q01543 1-452); details: protein: recombinant; tags: N-terminal GST; dsDNA, one strand shown
# T1 sequence: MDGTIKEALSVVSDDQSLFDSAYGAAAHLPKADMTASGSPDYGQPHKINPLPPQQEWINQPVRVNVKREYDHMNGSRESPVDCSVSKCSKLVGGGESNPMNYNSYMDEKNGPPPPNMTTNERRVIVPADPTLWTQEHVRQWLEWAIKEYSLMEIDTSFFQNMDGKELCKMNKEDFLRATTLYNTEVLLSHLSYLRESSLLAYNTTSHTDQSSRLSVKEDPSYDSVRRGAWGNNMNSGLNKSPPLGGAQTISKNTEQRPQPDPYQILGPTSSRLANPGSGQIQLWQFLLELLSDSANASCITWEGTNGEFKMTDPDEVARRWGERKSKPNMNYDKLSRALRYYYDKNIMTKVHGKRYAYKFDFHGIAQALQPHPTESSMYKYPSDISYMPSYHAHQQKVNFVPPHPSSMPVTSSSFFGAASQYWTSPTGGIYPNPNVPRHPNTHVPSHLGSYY
# How it was run: (§1)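 After expression in yeast as GST fusions, human transcription factors were bound to glutathione beads, DNA-barcoded and mixed with a tag-only sample. The pools were incubated with 200 nmole of a 16-mer random double-stranded DNA library in Tris/NaCl/DTT/glycerol buffer (30 min, room temperature), washed and crosslinked with 0.1% formaldehyde. Proximity ligation with BsaI/T4 ligase ran for 1 h at 37 °C, before PCR amplification and sequencing on an Illumina NextSeq500. Binding signal is a hexamer's read frequency for a factor divided by its frequency for the tag-only sample.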
# [2] = biological target: T2, ELK1 (Homo sapiens, UniProt P19419 1-428); details: protein: recombinant; tags: N-terminal GST; dsDNA, one strand shown
# T2 sequence: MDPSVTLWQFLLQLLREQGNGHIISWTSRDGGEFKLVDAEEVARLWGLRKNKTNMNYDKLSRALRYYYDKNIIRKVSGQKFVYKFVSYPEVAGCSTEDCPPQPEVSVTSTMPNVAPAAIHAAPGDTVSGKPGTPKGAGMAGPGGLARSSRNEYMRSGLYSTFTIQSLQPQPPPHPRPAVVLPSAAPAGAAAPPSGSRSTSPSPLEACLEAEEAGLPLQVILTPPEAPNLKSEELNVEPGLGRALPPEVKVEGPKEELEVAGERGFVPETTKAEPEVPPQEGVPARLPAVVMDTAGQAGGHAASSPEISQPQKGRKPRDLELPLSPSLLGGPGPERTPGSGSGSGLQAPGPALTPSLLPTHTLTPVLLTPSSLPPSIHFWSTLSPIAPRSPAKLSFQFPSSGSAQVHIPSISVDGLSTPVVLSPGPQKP
# How it was run: as §1
# [3] = biological target: T3, GABPA (Homo sapiens, UniProt Q06546 1-454); details: protein: recombinant; tags: N-terminal GST; dsDNA, one strand shown
# T3 sequence: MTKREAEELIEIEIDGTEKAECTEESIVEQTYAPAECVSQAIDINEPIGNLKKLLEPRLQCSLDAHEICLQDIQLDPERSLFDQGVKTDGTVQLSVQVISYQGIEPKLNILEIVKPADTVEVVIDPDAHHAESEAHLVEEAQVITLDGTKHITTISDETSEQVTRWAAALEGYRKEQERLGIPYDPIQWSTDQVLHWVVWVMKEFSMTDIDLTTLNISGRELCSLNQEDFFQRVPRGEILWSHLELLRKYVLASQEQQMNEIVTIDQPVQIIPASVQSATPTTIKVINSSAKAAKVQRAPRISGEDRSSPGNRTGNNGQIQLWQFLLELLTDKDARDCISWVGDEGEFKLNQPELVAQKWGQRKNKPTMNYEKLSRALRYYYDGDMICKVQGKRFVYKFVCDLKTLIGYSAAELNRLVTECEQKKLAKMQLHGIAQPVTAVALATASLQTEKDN
# How it was run: as §1
# [4] = biological target: T4, ERG (Homo sapiens, UniProt P11308 1-479); details: protein: recombinant; tags: N-terminal GST; dsDNA, one strand shown
# T4 sequence: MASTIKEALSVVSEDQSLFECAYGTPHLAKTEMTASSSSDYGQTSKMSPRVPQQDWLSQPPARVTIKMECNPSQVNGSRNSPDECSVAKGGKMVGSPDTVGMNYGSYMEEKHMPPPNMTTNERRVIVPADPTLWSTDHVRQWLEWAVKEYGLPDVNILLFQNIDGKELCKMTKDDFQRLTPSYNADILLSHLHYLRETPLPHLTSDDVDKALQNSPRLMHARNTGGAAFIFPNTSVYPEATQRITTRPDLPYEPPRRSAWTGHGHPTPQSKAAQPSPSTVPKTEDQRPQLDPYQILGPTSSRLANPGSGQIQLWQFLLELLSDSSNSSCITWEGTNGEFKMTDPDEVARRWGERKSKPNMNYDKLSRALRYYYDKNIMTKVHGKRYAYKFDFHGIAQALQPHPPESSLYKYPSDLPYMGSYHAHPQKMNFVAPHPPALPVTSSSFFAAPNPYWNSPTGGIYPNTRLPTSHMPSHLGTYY
# How it was run: as §1
# [5] = biological target: ELF1 (Homo sapiens, UniProt P32519 1-619); details: protein: recombinant; tags: N-terminal GST; dsDNA, one strand shown
# How it was run: as §1
# [6] = biological target: T5, EHF (Homo sapiens, UniProt Q9NZC4 1-300); details: protein: recombinant; tags: N-terminal GST; dsDNA, one strand shown
# T5 sequence: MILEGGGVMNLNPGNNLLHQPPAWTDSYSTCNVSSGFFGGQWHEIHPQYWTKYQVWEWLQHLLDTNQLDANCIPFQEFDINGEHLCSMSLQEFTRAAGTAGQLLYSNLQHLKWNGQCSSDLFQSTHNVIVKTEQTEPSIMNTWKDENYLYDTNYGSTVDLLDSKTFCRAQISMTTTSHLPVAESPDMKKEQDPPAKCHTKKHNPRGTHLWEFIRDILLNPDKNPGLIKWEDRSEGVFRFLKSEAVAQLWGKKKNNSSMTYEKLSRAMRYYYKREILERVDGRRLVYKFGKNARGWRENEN
# How it was run: as §1
# [7] = biological target: SPI1 (Homo sapiens, UniProt P17947 1-270); details: protein: recombinant; tags: N-terminal GST; dsDNA, one strand shown
# How it was run: as §1
# [8] = biological target: SPIB (Homo sapiens, UniProt Q01892 1-262); details: protein: recombinant; tags: N-terminal GST; dsDNA, one strand shown
# How it was run: as §1
# [9] = biological target: T6, ELK3 (Homo sapiens, UniProt P41970 1-407); details: protein: recombinant; tags: N-terminal GST; dsDNA, one strand shown
# T6 sequence: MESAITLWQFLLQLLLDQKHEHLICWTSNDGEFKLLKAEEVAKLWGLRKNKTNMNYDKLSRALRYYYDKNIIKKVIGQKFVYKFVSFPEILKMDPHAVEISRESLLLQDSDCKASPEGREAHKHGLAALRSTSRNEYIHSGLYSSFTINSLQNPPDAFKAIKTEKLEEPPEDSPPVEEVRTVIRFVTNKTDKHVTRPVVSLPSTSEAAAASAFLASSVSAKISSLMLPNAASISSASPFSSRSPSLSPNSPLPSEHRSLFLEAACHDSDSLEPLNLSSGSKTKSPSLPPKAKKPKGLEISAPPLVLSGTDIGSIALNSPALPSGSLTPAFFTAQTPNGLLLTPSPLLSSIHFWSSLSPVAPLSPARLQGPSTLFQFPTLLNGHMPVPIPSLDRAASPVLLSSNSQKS
# How it was run: as §1
# [10] = biological target: T7, FEV (Homo sapiens, UniProt Q99581 1-238); details: protein: recombinant; tags: N-terminal GST; dsDNA, one strand shown
# T7 sequence: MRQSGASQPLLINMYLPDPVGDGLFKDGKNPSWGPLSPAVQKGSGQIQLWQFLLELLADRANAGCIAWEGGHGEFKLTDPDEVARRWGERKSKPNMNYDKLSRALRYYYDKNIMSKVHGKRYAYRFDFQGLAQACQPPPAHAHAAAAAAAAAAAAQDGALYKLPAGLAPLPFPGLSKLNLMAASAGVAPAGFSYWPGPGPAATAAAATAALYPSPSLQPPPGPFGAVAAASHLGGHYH
# How it was run: as §1
# [11] = biological target: ETV5 (Homo sapiens, UniProt P41161 1-510); details: protein: recombinant; tags: N-terminal GST; dsDNA, one strand shown
# How it was run: as §1
# [12] = biological target: HSF1 (Homo sapiens, UniProt Q00613 1-529); details: protein: recombinant; tags: N-terminal GST; chain copies: 3; dsDNA, one strand shown
# How it was run: as §1
# [13] = biological target: T8, SPIC (Homo sapiens, UniProt Q8N5J4 1-248); details: protein: recombinant; tags: N-terminal GST; dsDNA, one strand shown
# T8 sequence: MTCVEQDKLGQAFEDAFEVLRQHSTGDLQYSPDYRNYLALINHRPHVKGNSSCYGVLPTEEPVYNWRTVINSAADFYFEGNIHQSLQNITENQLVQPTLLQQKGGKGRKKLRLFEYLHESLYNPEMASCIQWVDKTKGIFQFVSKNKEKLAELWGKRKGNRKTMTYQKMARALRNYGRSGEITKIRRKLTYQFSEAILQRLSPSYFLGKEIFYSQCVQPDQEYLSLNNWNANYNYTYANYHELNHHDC
# How it was run: as §1
# [14] = biological target: ELF4 (Homo sapiens, UniProt Q99607 1-663); details: protein: recombinant; tags: N-terminal GST; dsDNA, one strand shown
# How it was run: as §1
# [15] = biological target: T9, ELK4 (Homo sapiens, UniProt P28324-2 1-405); details: protein: recombinant; tags: N-terminal GST; dsDNA, one strand shown
# T9 sequence: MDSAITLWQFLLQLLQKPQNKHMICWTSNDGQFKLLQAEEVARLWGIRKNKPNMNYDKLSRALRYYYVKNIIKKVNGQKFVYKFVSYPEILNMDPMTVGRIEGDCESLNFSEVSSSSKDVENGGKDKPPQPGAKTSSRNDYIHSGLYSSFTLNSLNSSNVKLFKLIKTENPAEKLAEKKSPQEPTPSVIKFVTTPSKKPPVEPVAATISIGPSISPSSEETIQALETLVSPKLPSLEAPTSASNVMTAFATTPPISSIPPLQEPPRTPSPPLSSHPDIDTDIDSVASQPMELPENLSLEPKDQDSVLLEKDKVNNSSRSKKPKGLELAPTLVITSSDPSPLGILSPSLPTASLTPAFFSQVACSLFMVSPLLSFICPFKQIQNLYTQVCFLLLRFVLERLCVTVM
# How it was run: as §1
# [16] = biological target: T10, ETV2 (Homo sapiens, UniProt O00321 1-342); details: protein: recombinant; tags: N-terminal GST; dsDNA, one strand shown
# T10 sequence: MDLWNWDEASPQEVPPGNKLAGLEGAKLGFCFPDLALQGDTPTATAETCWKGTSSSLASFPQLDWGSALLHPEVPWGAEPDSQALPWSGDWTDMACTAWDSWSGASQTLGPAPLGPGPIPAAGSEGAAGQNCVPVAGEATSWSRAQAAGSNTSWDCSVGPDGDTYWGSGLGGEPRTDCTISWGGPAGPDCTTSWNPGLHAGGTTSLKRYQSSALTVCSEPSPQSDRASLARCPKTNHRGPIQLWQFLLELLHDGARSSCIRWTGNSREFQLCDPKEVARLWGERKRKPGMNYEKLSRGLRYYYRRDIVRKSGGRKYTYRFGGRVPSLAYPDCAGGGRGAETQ
# How it was run: as §1
# [17] = biological target: T11, ELF3 (Homo sapiens, UniProt P78545 1-371); details: protein: recombinant; tags: N-terminal GST; dsDNA, one strand shown
# T11 sequence: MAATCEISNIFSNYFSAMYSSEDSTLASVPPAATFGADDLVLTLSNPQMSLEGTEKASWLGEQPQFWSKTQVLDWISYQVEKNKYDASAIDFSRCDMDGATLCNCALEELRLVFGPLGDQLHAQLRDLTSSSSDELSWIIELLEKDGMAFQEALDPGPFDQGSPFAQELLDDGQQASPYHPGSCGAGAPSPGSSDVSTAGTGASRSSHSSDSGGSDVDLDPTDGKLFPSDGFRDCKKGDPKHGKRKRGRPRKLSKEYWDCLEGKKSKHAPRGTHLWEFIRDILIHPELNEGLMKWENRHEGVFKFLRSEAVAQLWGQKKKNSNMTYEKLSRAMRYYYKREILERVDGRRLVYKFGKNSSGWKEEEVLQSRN
# How it was run: as §1
# [18] = biological target: CRX (Homo sapiens, UniProt O43186 1-299); details: protein: recombinant; tags: N-terminal GST; dsDNA, one strand shown
# How it was run: as §1
# [19] = biological target: ETV1 (Homo sapiens, UniProt P50549 1-477); details: protein: recombinant; tags: N-terminal GST; dsDNA, one strand shown
# How it was run: as §1
# SPIB, sequence (Q01892 whole entry): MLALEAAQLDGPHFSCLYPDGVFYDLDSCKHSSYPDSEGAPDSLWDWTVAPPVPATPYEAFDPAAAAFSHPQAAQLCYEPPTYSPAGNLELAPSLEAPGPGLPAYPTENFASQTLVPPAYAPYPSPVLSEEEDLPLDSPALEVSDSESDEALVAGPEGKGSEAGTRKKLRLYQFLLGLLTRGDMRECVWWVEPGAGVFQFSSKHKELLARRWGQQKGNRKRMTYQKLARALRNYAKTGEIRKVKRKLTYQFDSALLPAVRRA
# CRX, sequence (O43186 whole entry): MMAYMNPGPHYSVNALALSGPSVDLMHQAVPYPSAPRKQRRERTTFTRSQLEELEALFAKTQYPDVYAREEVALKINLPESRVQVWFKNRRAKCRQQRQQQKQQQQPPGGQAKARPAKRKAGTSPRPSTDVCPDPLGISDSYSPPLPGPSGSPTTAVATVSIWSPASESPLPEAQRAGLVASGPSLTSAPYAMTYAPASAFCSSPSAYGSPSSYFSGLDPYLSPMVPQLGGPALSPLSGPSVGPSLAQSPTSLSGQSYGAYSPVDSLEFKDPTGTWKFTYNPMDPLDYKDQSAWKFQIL
# ETV5, sequence (P41161 whole entry): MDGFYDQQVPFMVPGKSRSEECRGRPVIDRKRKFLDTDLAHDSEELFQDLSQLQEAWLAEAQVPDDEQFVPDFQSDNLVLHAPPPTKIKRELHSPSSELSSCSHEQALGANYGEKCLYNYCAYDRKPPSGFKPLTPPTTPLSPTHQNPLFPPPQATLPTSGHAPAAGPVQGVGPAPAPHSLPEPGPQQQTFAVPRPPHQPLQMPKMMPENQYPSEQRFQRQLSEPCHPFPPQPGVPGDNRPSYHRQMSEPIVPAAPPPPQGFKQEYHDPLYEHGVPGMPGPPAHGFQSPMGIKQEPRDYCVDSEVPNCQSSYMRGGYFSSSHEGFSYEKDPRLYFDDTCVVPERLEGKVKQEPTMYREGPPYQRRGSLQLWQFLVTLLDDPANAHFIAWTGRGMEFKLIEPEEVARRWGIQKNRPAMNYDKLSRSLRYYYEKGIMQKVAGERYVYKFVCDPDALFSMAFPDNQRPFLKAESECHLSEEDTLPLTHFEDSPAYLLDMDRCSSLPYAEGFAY
# ELF1, sequence (P32519 whole entry): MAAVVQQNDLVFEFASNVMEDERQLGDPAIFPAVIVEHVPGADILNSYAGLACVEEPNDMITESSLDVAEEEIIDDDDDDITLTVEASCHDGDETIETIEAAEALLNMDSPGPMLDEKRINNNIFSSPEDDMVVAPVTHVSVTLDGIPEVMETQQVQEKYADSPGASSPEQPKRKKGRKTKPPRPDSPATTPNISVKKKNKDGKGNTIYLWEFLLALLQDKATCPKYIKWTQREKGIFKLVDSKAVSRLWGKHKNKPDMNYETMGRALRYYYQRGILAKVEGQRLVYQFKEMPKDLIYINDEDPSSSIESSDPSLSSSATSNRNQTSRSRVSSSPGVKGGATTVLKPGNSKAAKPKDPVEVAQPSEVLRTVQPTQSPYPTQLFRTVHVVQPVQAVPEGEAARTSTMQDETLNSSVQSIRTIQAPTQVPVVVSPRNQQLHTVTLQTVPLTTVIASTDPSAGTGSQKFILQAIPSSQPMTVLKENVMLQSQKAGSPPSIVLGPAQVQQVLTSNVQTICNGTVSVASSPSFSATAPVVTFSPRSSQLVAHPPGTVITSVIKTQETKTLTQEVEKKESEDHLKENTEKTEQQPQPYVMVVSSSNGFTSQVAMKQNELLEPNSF
# HSF1, sequence (Q00613 whole entry): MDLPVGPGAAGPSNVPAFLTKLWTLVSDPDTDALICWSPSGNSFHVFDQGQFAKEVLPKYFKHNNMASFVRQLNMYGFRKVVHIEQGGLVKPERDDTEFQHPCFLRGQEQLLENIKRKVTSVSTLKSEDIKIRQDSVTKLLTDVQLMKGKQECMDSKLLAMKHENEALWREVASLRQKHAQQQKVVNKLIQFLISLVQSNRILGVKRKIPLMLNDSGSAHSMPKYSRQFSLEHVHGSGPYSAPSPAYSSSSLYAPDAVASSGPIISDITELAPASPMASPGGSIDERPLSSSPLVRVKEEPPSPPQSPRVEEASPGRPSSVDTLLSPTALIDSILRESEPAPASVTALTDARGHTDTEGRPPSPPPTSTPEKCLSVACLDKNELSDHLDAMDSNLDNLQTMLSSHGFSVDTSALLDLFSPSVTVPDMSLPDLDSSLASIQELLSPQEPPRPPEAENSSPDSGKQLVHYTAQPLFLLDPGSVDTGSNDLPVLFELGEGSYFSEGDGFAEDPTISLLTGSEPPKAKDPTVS
# ETV1, sequence (P50549 whole entry): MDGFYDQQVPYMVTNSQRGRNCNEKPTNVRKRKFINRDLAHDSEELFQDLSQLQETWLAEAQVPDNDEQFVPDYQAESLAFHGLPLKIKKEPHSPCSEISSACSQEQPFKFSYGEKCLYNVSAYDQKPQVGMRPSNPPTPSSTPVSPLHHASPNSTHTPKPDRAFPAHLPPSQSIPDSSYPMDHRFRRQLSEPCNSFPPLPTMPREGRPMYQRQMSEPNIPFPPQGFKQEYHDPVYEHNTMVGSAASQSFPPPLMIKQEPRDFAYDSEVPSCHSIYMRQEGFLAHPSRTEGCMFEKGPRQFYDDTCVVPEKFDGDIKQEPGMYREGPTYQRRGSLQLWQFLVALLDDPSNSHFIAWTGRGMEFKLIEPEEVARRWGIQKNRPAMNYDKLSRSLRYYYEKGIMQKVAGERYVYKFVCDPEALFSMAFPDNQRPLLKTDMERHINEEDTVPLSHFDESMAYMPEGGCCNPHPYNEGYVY
# ELF4, sequence (Q99607 whole entry): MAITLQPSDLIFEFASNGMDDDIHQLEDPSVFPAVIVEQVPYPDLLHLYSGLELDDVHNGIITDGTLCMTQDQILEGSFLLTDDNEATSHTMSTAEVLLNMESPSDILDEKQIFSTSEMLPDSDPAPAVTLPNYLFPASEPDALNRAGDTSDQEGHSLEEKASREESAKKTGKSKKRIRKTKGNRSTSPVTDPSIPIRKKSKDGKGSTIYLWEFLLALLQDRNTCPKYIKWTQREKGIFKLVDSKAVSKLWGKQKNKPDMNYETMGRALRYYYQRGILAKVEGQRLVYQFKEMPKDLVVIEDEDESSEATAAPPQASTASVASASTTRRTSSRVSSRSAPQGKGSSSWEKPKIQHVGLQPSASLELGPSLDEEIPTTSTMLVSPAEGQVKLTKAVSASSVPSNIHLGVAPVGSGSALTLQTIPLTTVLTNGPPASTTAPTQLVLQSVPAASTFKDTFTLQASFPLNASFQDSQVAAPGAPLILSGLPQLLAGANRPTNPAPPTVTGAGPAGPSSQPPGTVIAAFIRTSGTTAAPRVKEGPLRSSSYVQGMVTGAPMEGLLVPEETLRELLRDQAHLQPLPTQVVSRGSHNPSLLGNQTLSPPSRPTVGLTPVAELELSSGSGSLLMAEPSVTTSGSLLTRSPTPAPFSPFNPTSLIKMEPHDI
sequence,measurement,setting,value
CTAACG,binding signal,[1],"1.22 fold enrichment (6-mer frequency, TF over GST control)"
same,binding signal,[2],"1.23 fold enrichment (6-mer frequency, TF over GST control)"
same,binding signal,[3],"1.09 fold enrichment (6-mer frequency, TF over GST control)"
same,binding signal,[4],"1.21 fold enrichment (6-mer frequency, TF over GST control)"
same,binding signal,[5],"1.13 fold enrichment (6-mer frequency, TF over GST control)"
same,binding signal,[6],"1.13 fold enrichment (6-mer frequency, TF over GST control)"
same,binding signal,[7],"1.26 fold enrichment (6-mer frequency, TF over GST control)"
same,binding signal,[8],"1.11 fold enrichment (6-mer frequency, TF over GST control)"
same,binding signal,[9],"1.19 fold enrichment (6-mer frequency, TF over GST control)"
same,binding signal,[10],"1.19 fold enrichment (6-mer frequency, TF over GST control)"
same,binding signal,[11],"1.19 fold enrichment (6-mer frequency, TF over GST control)"
same,binding signal,[12],"1.09 fold enrichment (6-mer frequency, TF over GST control)"
same,binding signal,[13],"1.04 fold enrichment (6-mer frequency, TF over GST control)"
same,binding signal,[14],"1.17 fold enrichment (6-mer frequency, TF over GST control)"
same,binding signal,[15],"1.19 fold enrichment (6-mer frequency, TF over GST control)"
same,binding signal,[16],"1.01 fold enrichment (6-mer frequency, TF over GST control)"
same,binding signal,[17],"1.18 fold enrichment (6-mer frequency, TF over GST control)"
same,binding signal,[18],"1.1 fold enrichment (6-mer frequency, TF over GST control)"
same,binding signal,[19],"1.11 fold enrichment (6-mer frequency, TF over GST control)"

# — article PMC7862700, “An all-to-all approach to the identification of sequence-specific readers for epigenetic DNA modifications on cytosine”
